Screening results: PubChem BioAssay, National Center for Advancing Translational Sciences (NCATS)
HEK293 tox = cytotoxicity counter-screen for GLP-1 receptor inverse agonists. HEK293 cAMP-luciferase reporter cells, luminescence, 24 h. Potency, µM (highest dose often 38.3 µM), hits mostly inhibitors. 410,000 tested, 0.13% active;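 note: loss of luciferase light is scored as toxicity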
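Cells in DMEM/10% Nu serum/1% pen-strep, 1536-well format. Pre-incubated 12 h, dosed with 23 nL compound, incubated a further 24 h. Luciferase detection, 12 min at room temp, luminescence.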
TRHR enhancer = allosterically enhances the human TRH receptor; P34981; TRHR cells, fluo-8 calcium fluorescence, EC20 TRH enhancement; 360,000 tested, 0.66% active; enhancement, % at 2 µM; in the data active = enhancement above about 30%
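Enhancer read-out: after compound pinning and an initial kinetic agonist-mode read, an EC20 of TRH (10 nM final) was injected and fluo-8 calcium signal (Ex 480/Em 530) followed at 1 s/cycle for 100 cycles in TRHR-expressing cells.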
TRHR agonist = agonists of human TRH receptor. P34981. TRHR cells, calcium flux fluo-8, FDSS agonist mode. activation, % at 2 µM. 360,000 tested, 0.18% active; in the data active = activation above about 30%
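In this calcium-flux screen, cells bearing human TRHR are dye-loaded with fluo-8, baselined for 10 cycles, then exposed to library compounds; positive kinetic calcium responses during the agonist phase mark hits, with TRH as control.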
GLP-1R inv ag = inverse agonists of human GLP-1 receptor. 410,000 tested, 1.6% active. Potency, µM (series often up to 38.3 µM), most hits filed as inhibitors. P43220. HEK293 GLP-1R CRE-luciferase, luminescence, 24 h; GLP-1R form is constitutively active. AID 624417; note: nearly all actives have a fitted effect of over 55% in size
Target sequence (P43220 whole entry, looked up): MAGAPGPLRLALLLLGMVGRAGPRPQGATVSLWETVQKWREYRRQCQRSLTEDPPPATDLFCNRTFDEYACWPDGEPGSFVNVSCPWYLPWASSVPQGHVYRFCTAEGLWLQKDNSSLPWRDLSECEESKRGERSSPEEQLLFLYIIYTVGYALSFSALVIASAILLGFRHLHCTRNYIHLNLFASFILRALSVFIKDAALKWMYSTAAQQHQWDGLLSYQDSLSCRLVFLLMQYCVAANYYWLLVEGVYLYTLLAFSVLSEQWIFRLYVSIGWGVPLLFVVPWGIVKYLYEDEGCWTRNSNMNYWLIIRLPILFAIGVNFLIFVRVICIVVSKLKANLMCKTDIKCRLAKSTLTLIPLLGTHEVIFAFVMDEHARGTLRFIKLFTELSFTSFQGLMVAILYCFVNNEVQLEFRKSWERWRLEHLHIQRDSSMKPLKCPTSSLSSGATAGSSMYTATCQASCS
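Readout was luciferase luminescence, measured 12 min after detection reagent at room temperature. Beforehand, GLP-1R reporter HEK293 cells had sat 12 h, then received compounds for 24 hr at 37 deg C.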
GLP1R ag = activates the human GLP-1 receptor | Potency, µM (titrated, usually from 45.6 µM), hits mostly activators | 380,000 tested, 0.007% active | HEK293 GLP-1R CRE-luciferase, luminescence, 4-6 h; cells express a hypersensitive GLP-1R form
PTHR1 ag = agonists of human PTHR1 parathyroid hormone receptor; Q03431; AID 743266; Potency, µM (doses to about 115 µM), usual class: activators; 410,000 tested, 0.075% active; HEK293 GP2 PTHR1 cells, GloSensor cAMP luminescence, 1 h; note: nearly all actives have a fitted effect of over 55% in size
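HEK-293-derived GP2 cells expressing PTHR1 and a GloSensor cAMP reporter, 3,000/well, plated overnight, given luciferin plus IBMX (each 0.5 mM as added) for 1 h at 37 °C, then compound for 1 h at 37 °C. Luminescence was read after 15 min at room temperature.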
Hits are given with their value; – = inactive; ? = inconclusive; · = not tested or not shown. A selection: hits, their analogues and other compounds. The true share with any hit is near 2.4%. Unless noted, calls come from the whole dose curve; as a rule, active = well fitted curve in the direction sought with a large enough effect; inconclusive = small, poorly fitted or top-dose-only effect, or another doubt; inactive = no such curve, though single readings can be large; an effect the other way counts as inactive or inconclusive.

SMILES | HEK293 tox | TRHR enhancer | TRHR agonist | GLP-1R inv ag | GLP1R ag | PTHR1 ag
CCOc1cc(/C=C/C(=O)c2ccc3c(c2)OCCO3)ccc1OCC(=O)N(C)C | – | – | – | 13µM | – | –
S=C1NCCOCCOCCOCCOCCNC(=S)N2CCOCCOCCN1CCOCC2 | – | – | – | – | – | –
CCOc1cc(C(=O)NCC(C)(C)CNC(=O)c2cc(OCC)c(OCC)c(OCC)c2)cc(OCC)c1OCC | – | · | · | 10µM | – | –
CCOc1ccc(NC(=O)CN2CCN(CC(=O)Nc3ccc(Cl)c(C(F)(F)F)c3)CC2)cc1 | ? | 36 | – | ? | – | –
Cc1ccc(NC(=S)N=Nc2c(O)n(C)c3ccc(S(=O)(=O)N4CCOCC4)cc23)cc1 | 0.63µM | – | – | – | – | –
O=C(NC1CCCc2c1cnn2-c1ccccc1F)c1ccccc1N1CCOCC1 (stereo not given) | – | – | – | 7.9µM | – | –
CNC(=O)NC(=O)C(NC1CCCc2ccccc21)c1ccccc1 (stereo not given) | – | – | – | ? | – | –
Cc1ccc(NC(=S)NCCSc2ccc(Cl)cc2)cc1 | ? | – | – | ? | – | –
COc1ccc(C(=O)NCC(=O)OCC(=O)N2CC(C)CC(C)C2)cc1 (stereo not given) | – | – | – | – | – | –
CCOC(=O)c1c(C)[nH]c(N=Nc2ccc(C)cc2)c1C | ? | – | – | ? | – | –
O=c1c2ccccc2oc2cc(-c3ccc(CN4CCOCC4)cc3)ccc12 | – | – | – | – | – | –
COc1ccccc1OCC(=O)NC1CCCc2ccccc21 (stereo not given) | – | – | – | 11.2µM | – | –
CN(C)CC(CCC(CN(C)C)C(O)(c1ccccc1)c1ccccc1)C(O)(c1ccccc1)c1ccccc1 (stereo not given) | ? | – | – | 2.82µM | – | –
C/C(=N\OCC(=O)N/N=C/c1ccccc1)c1cccs1 | – | 35 | – | – | – | –
Cc1ccc(CSc2cn(CC(=O)N3CCCCCC3)c3ccccc23)cc1 | – | – | – | 10µM | · | –
O=C(Cn1cc(SCc2ccc(C(F)(F)F)cc2)c2ccccc21)N1CCCCC1 | – | – | – | – | · | –
O=C1/C(=C/c2cccc(Br)c2)SC(=S)N1CCC(=O)N(CCO)c1ccccc1 | – | – | – | 11µM | – | –
COC(=O)C(NC(=O)c1ccccc1)c1ccccc1 (stereo not given) | – | – | – | – | – | –
C=CCOc1ccc(CNc2ccc(NC(=O)CCC)cc2)cc1OCC | – | – | – | ? | – | –
CC1(C)Cc2cccc(C(=O)NC3CCN(Cc4ccccc4)CC3)c2O1 | – | – | – | 10µM | – | –
O=C(CN1CCN(S(=O)(=O)c2ccccc2)CC1)Nc1cccc(C(F)(F)F)c1 | – | – | – | 4.5µM | – | –
CCN(CC)c1ccc(NC(=O)C2CC3CCC2C3)cc1 (stereo not given) | – | – | – | 7.9µM | – | –
Cc1ccc(S(=O)(=O)N(CC(=O)N/N=C/c2ccco2)c2cc(Cl)cc(Cl)c2)cc1 | ? | – | – | 6.3µM | – | –
O=C(NCCN1C(=O)S/C(=C\c2ccccc2F)C1=O)C1=COCCO1 | – | – | – | 1µM | – | –
CC1CCN(CCCNS(=O)(=O)c2cc(Br)cc3c2N(C(=O)C2CC2)CC3)CC1 | ? | 33 | – | ? | – | –
SMILES | HEK293 tox | TRHR enhancer | TRHR agonist | GLP-1R inv ag | GLP1R ag | PTHR1 ag
COC(=O)CCCC(=O)N1CCCC(C(=O)c2ccc(-c3ccccc3)cc2)C1 (stereo not given) | – | – | – | – | – | –
COc1ccc(/C(O)=C2\C(=O)C(=O)N(CCN(C)C)C2c2cccc(OC)c2OC)cc1 (stereo not given) | – | – | – | – | – | –
COc1cc(CC(NC(C)=O)C(=O)NC2CCN(c3nc(C)cc(C)c3C#N)CC2)cc(OC)c1 (stereo not given) | – | – | – | – | – | –
COC(=O)c1ccc2c(=O)n(Cc3ccc(C(=O)NCCCN4CCOCC4)cc3)c(=S)[nH]c2c1 | – | – | – | – | – | –
C=CCN(Cc1ccc(OC)c(OC)c1)C(=O)N1CCOCC1 | – | – | – | – | – | –
O=C(Oc1ccccc1)c1cccc2cccc(C(=O)Oc3ccccc3)c12 | – | – | – | 10µM | – | –
C[C@@H](NC(=O)[C@@H]1Cc2ccccc2CN1)C(=O)Nc1ccc2c(c1)OCCO2 | – | – | – | – | – | –
CC(=O)Nc1ccc(NC(=O)CC2Sc3ccccc3NC2=O)cc1 (stereo not given) | – | – | – | – | · | –
C=CCOc1c(Br)cc(CNc2ccc(NC(=O)CCC)cc2)cc1OCC | – | – | – | 8.91µM | – | –
Cc1ccc(CSc2cn(CC(=O)N3CCCC3)c3ccccc23)cc1 | – | – | – | ? | · | –
CCc1c(C#N)c(SCCC(=O)Nc2ccc(C)cc2)nc2c1C(=O)CC(C)(C)C2 | – | – | – | 2.8µM | – | –
COc1ccc2cc3c(N)c(C(=O)NCc4ccco4)sc3nc2c1 | – | 51 | – | – | – | –
Cn1c(=O)c2sccc2n2c(CCC(=O)N3CCN(c4ccc(F)cc4)CC3)nnc12 | · | – | – | · | · | ·
O=C(NCc1ccccc1)C1CCCN(S(=O)(=O)c2ccc(F)cc2)C1 (stereo not given) | – | 36 | – | – | – | –
O=c1c(Cl)c(Cl)cnn1Cc1nnc(-c2ccccc2Br)o1 | ? | 39 | – | ? | – | –
O=C(Nc1ccc(F)c(Cl)c1)Nc1ccc(Cl)cn1 | – | – | – | – | – | –
CC(Oc1cc(C(F)(F)F)cc(C(F)(F)F)c1)C(=O)NC(N)=O (stereo not given) | – | – | – | ? | – | –
CCOc1cc(CNc2ccc3c(c2)OCCO3)cc(Br)c1OCC | – | – | – | 2.24µM | – | –
CC(C)c1ccc(NC(=O)Cc2ccc(NC3=NC4CS(=O)(=O)CC4S3)cc2)cc1 (stereo not given) | – | – | – | – | – | –
O=C(NCCc1ccc(Cl)cc1)C1CCCN(S(=O)(=O)N2CCCCCC2)C1 (stereo not given) | – | – | – | 5.6µM | – | –
CCCNC(=O)Cn1c(=O)/c(=C\c2ccc(-c3ccc([N+](=O)[O-])cc3)o2)s/c1=C\C(=O)C(C)(C)C | – | – | 98 | – | – | –
Cc1ccc(S(=O)(=O)c2nc(S(C)(=O)=O)sc2N2CCCCC2C)cc1 (stereo not given) | – | – | – | 3.5µM | – | –
C=CCN(C(=O)c1cccc(S(=O)(=O)N2CCN(C)CC2)c1)c1nc(-c2ccccc2)cs1 | – | – | – | 11µM | – | –
COc1ccc2c(=O)c(-c3ccc4c(c3)OCO4)coc2c1 | – | – | – | – | – | –
O=C(N/N=C/c1ccccn1)c1cc(-c2ccccc2)nc2ccccc12 | 5µM | – | – | ? | – | –
O=C(Cc1cccs1)Nc1ccc(-c2nc3ccccc3[nH]2)cc1 | – | – | – | 4.5µM | – | –
